Screens as filed in PubChem BioAssay.
TrxR1 substrate = qHTS Assay for Substrates of Mammalian Selenoprotein Thioredoxin Reductase 1 (TrxR1): qHTS; purified TrxR1 substrate turnover, NADPH consumption readout; Potency, µM (titrated, usually from 114 µM), without a hit: at the highest dose activity change, negative = substrate turnover; 0.01% of 390,000 active; also: potency is read from the fitted curve at half-maximal effect; nearly all actives have a fitted effect of over 50% in size
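Rat TrxR1, dispensed at 90 nM, was prereduced with 400 uM NADPH (final) for 5 min at ~22 deg C, then incubated with compound 15 min before 400 uM selenite. A first-read NADPH fluorescence drop versus no-compound background flagged substrates.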
VP16 counter = VP16 counterscreen qHTS for inhibitors of ROR gamma transcriptional activity. Drosophila S2 Gal4-VP16 UAS-luciferase, luminescence, 20 h. Potency, µM (series often up to 53.6 µM), for inactives: at the top dose activity, negative = inhibition, usual class: inhibitors. 3.5% of 310,000 active;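 also: Gal4-VP16 expression switched on by copper sulfate through the metallothionein promoter; potency is read from the fitted curve at half-maximal effect; nearly all actives have a fitted effect of over 50% in size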
Coupling enz = qHTS Assay for Inhibitors of Fructose-1,6-bisphosphate Aldolase from Giardia Lamblia: Coupling assay counterscreen. 0.67% of 290,000 active. activity change, negative = inhibition, % at 58.2 µM, hits read low. coupling enzyme system counterscreen, AmpLite Red fluorescence; in the data active = activity change below about -30%
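Counterscreen of the coupled detection system alone, without aldolase: glyceraldehyde-3-phosphate coupling enzymes plus AmpLite Red readout. Compounds at 57.5 uM final, 10 min RT preincubation, 20 min RT reaction, fluorescence 525/598 nm.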
GALK inhibitor = qHTS Assay for Inhibitors of Human Galactokinase (GALK); P51570; Purified GALK, Kinase-Glo residual ATP luminescence; Potency, µM (doses to about 57.5 µM), for inactives: at the top dose activity change, negative = inhibition, actives largely listed as inhibitors; 0.007% of 270,000 active; AID 1868, 2009; also: potency is read from the fitted curve at half-maximal effect
Target sequence (P51570 whole entry, looked up): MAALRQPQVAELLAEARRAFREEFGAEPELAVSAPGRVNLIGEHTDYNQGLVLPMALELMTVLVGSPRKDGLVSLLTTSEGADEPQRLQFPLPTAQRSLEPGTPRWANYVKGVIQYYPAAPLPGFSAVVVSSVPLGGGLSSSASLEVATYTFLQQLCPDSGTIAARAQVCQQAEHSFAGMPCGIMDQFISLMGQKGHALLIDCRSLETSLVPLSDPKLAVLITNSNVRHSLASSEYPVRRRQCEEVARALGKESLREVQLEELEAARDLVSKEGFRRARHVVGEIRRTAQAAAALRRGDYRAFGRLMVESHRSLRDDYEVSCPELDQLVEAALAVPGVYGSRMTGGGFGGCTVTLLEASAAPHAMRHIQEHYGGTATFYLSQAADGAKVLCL
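5 nM enzyme, 35 uM ATP, 100 uM galactose, 20 mM HEPES pH8.0, 5 mM MgCl2; 1 h RT; residual ATP by Kinase-Glo Plus luminescence, qHTS format.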
RORg inh = qHTS for inhibitors of ROR gamma transcriptional activity; Drosophila S2 Gal4-RORgamma UAS-luciferase reporter, 20 h; Potency, µM (doses to about 53.6 µM), inactives show top-dose activity change, negative = inhibition, most hits filed as inhibitors; 5.4% of 310,000 active; AID 2551, 2010; also: potency is read from the fitted curve at half-maximal effect; nearly all actives have a fitted effect of over 60% in size
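Schneider cells (Drosophila), stable Gal4 DBD–ROR gamma + UAS-luc; 1 hr cmpd preincubation; Cu2+ induction 700 uM final; 20 hr ambient; luminescence.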
rTrxR1 inhibitor = qHTS Assay for Inhibitors of Mammalian Selenoprotein Thioredoxin Reductase 1 (TrxR1): qHTS; AID 588453, 2011; Potency, µM (series often up to 114 µM), inactives show at the highest dose activity change, negative = inhibition, actives largely listed as inhibitors; recombinant rTrxR1, NADPH fluorescence consumption, selenite substrate; 1% of 390,000 active; Thioredoxin reductase 1, cytoplasmic (Rattus norvegicus), O89049; also: potency is read from the fitted curve at half-maximal effect; nearly all actives have a fitted effect of over 65% in size
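Rat TrxR1 (90 nM in the dispensed reagent) was pre-reduced with 400 uM NADPH for 5 min at room temperature, then incubated with compound for 15 min. After 400 uM selenite was added, NADPH fluorescence (Ex 340/Em 450 nm) was followed for 8 min.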
* hit, by the source's call; ? = inconclusive; . = not tested or not shown; [ ] = remark or other dose. An excerpt weighted towards active compounds, which were near 5.9% of everything screened. Unless noted, calls follow the shape of the dose curve; as a rule, active = well fitted curve in the direction sought with a large enough effect; inconclusive = small, poorly fitted or top-dose-only effect, or another doubt; inactive = no such curve, though single readings can be large; an effect the other way counts as inactive or inconclusive. % is scaled to controls: 0 for no effect and ±100 for the full control effect.

SMILES	TrxR1 substrate	VP16 counter	Coupling enz	GALK inhibitor	RORg inh	rTrxR1 inhibitor
COc1cc2ccc3c(CCN(C)C)cc(OC)c(OC)c3c2cc1OC	4%	3%	2	2%	-28%	22%
c1c2c(cc3sc(N4CCOCC4)nc13)OCO2	0%[57.1 µM]	?	-1	5%	?	-11%[57.1 µM]
COc1ccccc1C(=O)NC(=S)N1CCCc2ccccc21	3%	?	-39*	0%	7.9µM*	-8%
O=C1NC(=Nc2cccc(Cl)c2)SC1Cc1cccc(Cl)c1Cl (configuration not stated)	8%	?	0	-4%	?	22%
COC(=O)c1ccc2nc(C3CCCCC3)c3c(c2c1)CCC3	6%[57.1 µM]	.	.	.	.	11%[57.1 µM]
CCn1c(-c2cc(-c3ccccc3OC)nc3ccccc23)n[nH]c1=S	11%	-3%	3	2%	7.9µM*	-3%
O=C(CC1CC2CCC1C2)NCc1cccs1 (configuration not stated)	-3%	17%	1	1%	3%	-9%
S=C(NCc1ccccc1)Nc1cccc2cnccc12	6%[57.1 µM]	?	-9	-1%	-7%	12%[57.1 µM]
CCOC(=O)c1cnc(-n2nc(C)cc2C)nc1NCCc1ccccc1	1%	1.8µM*	-4	0%	0.89µM*	-3%
CCCCN1CN(Cc2ccccc2)CNC1=S	-1%	5µM*	0	0%	4.5µM*	-6%
CCc1ccc(N2C(=O)C(Cl)=C(N3CCOCC3)C2=O)cc1	-15%	13µM*	6	2%	30%	-18%
CC(NC(=O)NNC(N)=S)(C(F)(F)F)C(F)(F)F	2%[57.1 µM]	20µM*	3	2%	?	-9%[57.1 µM]
C(=C\c1nc2ccccc2[nH]1)/c1ccccc1	127%	8.9µM*	-10	11%	7.1µM*	?
CC(=O)Oc1ccc(N(C(C)=O)S(=O)(=O)c2cccs2)c2ccccc12	11%	?	-15	0%	20µM*	5%
Cc1cccc(C(=O)NC(=S)Nc2ccccc2C(F)(F)F)c1	-13%	5.6µM*	-1	1%	4.5µM*	?
CCOc1ccccc1Nc1sc(C(=O)c2ccc(Cl)cc2)c(N)c1C#N	3%[57.1 µM]	.	.	.	.	5%[57.1 µM]
CC(=O)OC1CC[C@@]2(C)C3CC[C@@]4(C)C(CC5O[C@@]6(CCC(C)CO6)C(C)C54)C3CC[C@@H]2C1 (some centres not stated)	.	2%	4	.	9%	.
C/C(=N\NC(=S)Nc1ccccc1C)c1cc2ccccc2o1	0%	7.1µM*	-1	2%	1.3µM*	-3%
CCc1ccc(S(=O)(=O)N(C(=O)c2ccncc2)c2ccc3oc(C)c(C(=O)OC)c3c2)cc1	-7%	.	.	.	.	-6%
O=C(c1cc(COc2ccc3ncccc3c2)on1)N1CCC[C@H]1CO	0%	5µM*	2	-3%	?	-5%
Cc1nc(N2CCc3ccccc3C2)[nH]c(=O)c1Cc1ccccc1	1%[57.1 µM]	2%	4	0%	44%	5%[57.1 µM]
CCOC(=O)C1CCCN(Cc2nc(N)nc(Nc3ccc(OC)cc3)n2)C1 (configuration not stated)	-4%	-4%	0	-2%	-27%	?
Cc1cccc(NC(=O)c2nc[nH]c2C(=O)N[C@@H](Cc2ccccc2)C(=O)OC(C)(C)C)c1	1%[57.1 µM]	7.1µM*	-4	5%	3.2µM*	14%[57.1 µM]
COc1ccc(CN(Cc2nc3ccccc3c(=O)[nH]2)C(=O)NC2CCCCC2)cc1	2%	?	0	-2%	13µM*	10%
c1ccc2c(c1)c1c3n2CCNC3CCC1 (configuration not stated)	10%	-14%	-50*	-1%	10%	12%[57.1 µM]
SMILES	TrxR1 substrate	VP16 counter	Coupling enz	GALK inhibitor	RORg inh	rTrxR1 inhibitor
Cc1ccc(CCNC(=O)CS(=O)Cc2nc(-c3ccccc3F)oc2C)cc1 (configuration not stated)	2%	1%	0	5%	7%	32µM*
COc1ccc(/C=C/C(=O)Nc2ccc(-n3nncc3-c3ccc(OC)c(OC)c3)cc2)cc1OC	35%	0%	0	-1%	8%	6%
Cc1cccc(C(=O)NCC(c2ccc3c(c2)OCO3)N2CCOCC2)c1 (configuration not stated)	0%[57.1 µM]	.	.	.	.	11%[57.1 µM]
Cc1cc(/C=N/n2c(COc3ccccc3C)nc3ccccc3c2=O)c(O)c([N+](=O)[O-])c1	-5%	35µM*	-4	0%	14µM*	4%
Fc1cc(F)cc(NC(=S)NN2CCOCC2)c1	-7%	7%[10 µM]	1	-1%	10µM*	-9%
COC(=O)C/C=C\[C@@H](C)[C@@H](CO)NS(=O)(=O)c1ccc(C)cc1	.	9%[10 µM]	1	.	13%[10 µM]	.
Cc1cc(C)cc(OCC(=O)N(Cc2ccco2)c2c(N)n(Cc3ccccc3)c(=O)[nH]c2=O)c1	9%	.	.	.	.	-21%
CC(C)(C)c1ccc(-c2noc(CCC(=O)NCc3ccco3)n2)cc1	-21%[57.1 µM]	4µM*	-2	-2%	0.32µM*	-10%[57.1 µM]
[Cl][In]([Cl])[Cl]	6%	7%	.	.	21%	12%
N=c1c2c(-c3ccccc3)c(-c3ccccc3)n(Cc3ccco3)c2ncn1CCO	-2%	-12%	0	-2%	-10%	-34%
Cc1cccc(N2C(=O)CC(Sc3nc(-c4ccccc4)c4cc(Cl)ccc4n3)C2=O)c1 (configuration not stated)	49%[57.1 µM]	?	1	-2%	2.8µM*	42%[57.1 µM]
O=C(c1ccc2c3c(cccc13)CC2)C1CCCN(Cc2cccnc2)C1 (configuration not stated)	28%	10%	-1	4%	2%	13%
COc1ccc(-n2c(=O)c(-c3cccs3)nc3cnc(N4CCNCC4)nc32)cc1	.	10µM*	-1	.	?	.
CCOc1ccc(-n2c(O)c(/C=N/NC(=O)C3COc4ccccc4O3)c3ccccc3c2=O)cc1 (configuration not stated)	-6%	4.5µM*	14	-1%	3.2µM*	-12%
O=C1CC(c2ccc(Cl)cc2)N=C(NC(=O)c2ccccc2)N1 (configuration not stated)	-3%[57.1 µM]	.	.	.	.	24%[57.1 µM]
C(=N\Nc1nc(Nc2ccccc2)nc(N2CCOCC2)n1)/c1c[nH]c2ccccc12	-9%	-8%	-6	3%	-29%	-8%
NC(=S)C1COc2ccccc2O1 (configuration not stated)	-10%[57.1 µM]	-29%	0	-1%	13µM*	29%[57.1 µM]
